Where “and” joins values, the source holds several entries; their conditions need not be identical. Equal values may be shown once. Out of some 5,500 compounds screened, about 2,000 (36%) were called active. Inconclusive results (about 18%) are left out. Cut-off read from the data, not from the text of the source: active = normalized growth mostly below about 0.91 (no sharp cut-off); inconclusive = no clear call, values can overlap the other calls; inactive = mostly above about 0.92. The list shows a part of the results.
Experiment: chemical genetic growth profiling, strain panel (AID 1159580);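 note: tested at 20 µM; growth read once vehicle control cultures reached saturation at 30 °C; 1 = growth at the plate median or of vehicle wells; lower values mean less growth of the strain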
Conditions: S. cerevisiae deletion strains, growth OD

Measured: normalized growth

Oc1ccc(Cl)c2cccnc12
active: locus YAL021C, strain ccr4, active compounds read low 0.0729 | locus YAL026C, strain drs2, active compounds read low 0.0768 | locus YAL030W, strain snc1, active compounds read low 0.0588 | locus YBL061C, strain skt5, active compounds read low 0.0618 | locus YBR009C, strain hhf1, active compounds read low 0.0586 | locus YBR021W, strain FUR4, active compounds read low 0.11 | locus YBR023C, strain chs3, active compounds read low 0.0665 | locus YBR171W, strain sec66, active compounds read low 0.0765 | locus YBR229C, strain ROT2, active compounds read low 0.0466 | locus YBR231C, strain swc5, active compounds read low 0.0699 | locus YBR279W, strain paf1, active compounds read low 0.0591 | locus YCL011C, strain gbp2, active compounds read low 0.0563 | locus YCL016C, strain dcc1, active compounds read low 0.119 | locus YCL029C, strain bik1, active compounds read low 0.0654 | locus YCL069W, strain vba3, active compounds read low 0.0931 | locus YCR088W, strain abp1, active compounds read low 0.0863 | locus YDL005C, strain med2, active compounds read low 0.14 | locus YDL035C, strain GPR1, active compounds read low 0.0492 | locus YDL040C, strain nat1, active compounds read low 0.169 | locus YDL074C, strain BRE1, active compounds read low 0.0799 | locus YDL101C, strain DUN1, active compounds read low 0.0585 | locus YDL185W, strain tfp1, active compounds read low 0.0618 | locus YDL192W, strain arf1, active compounds read low 0.0648 | locus YDR001C, strain nth1, active compounds read low 0.113 | locus YDR069C, strain doa4, active compounds read low 0.0629 | locus YDR101C, strain arx1, active compounds read low 0.0618 | locus YDR137W, strain rgp1, active compounds read low 0.102 | locus YDR159W, strain sac3, active compounds read low 0.284 | locus YDR162C, strain NBP2, active compounds read low 0.0481 | locus YDR195W, strain ref2 0.112 | locus YDR297W, strain sur2, active compounds read low 0.0577 | locus YDR318W, strain mcm21, active compounds read low 0.0654 | locus YDR334W, strain swr1, active compounds read low 0.0718 | locus YDR335W, strain msn5, active compounds read low 0.0632 | locus YDR388W, active compounds read low 0.0579 | locus YDR392W, strain spt3, active compounds read low 0.12 | locus YDR502C, strain sam2, active compounds read low 0.0635 | locus YEL003W, strain gim4, active compounds read low 0.0561 | locus YEL037C, strain rad23, active compounds read low 0.0834 | locus YEL061C, strain CIN8 (second series), active compounds read low 0.113 | locus YEL061C, strain CIN8, active compounds read low 0.0497 | locus YER015W, strain faa2, active compounds read low 0.0605 | locus YER016W, strain bim1, active compounds read low 0.0613 | locus YER110C, active compounds read low 0.0829 | locus YER111C, strain swi4, active compounds read low 0.0714 | locus YER155C, strain BEM2 (second series), active compounds read low 0.0997 | locus YER155C, strain BEM2, active compounds read low 0.0681 | locus YER167W, strain BCK2, active compounds read low 0.0524 | locus YFR010W, strain ubp6, active compounds read low 0.0733 | locus YGL078C, strain dbp3, active compounds read low 0.0711 | locus YGL086W, strain mad1, active compounds read low 0.0668 | locus YGL167C, strain pmr1, active compounds read low 0.0738 | locus YGL173C, strain kem1, active compounds read low 0.0702 | locus YGL227W, strain vid30, active compounds read low 0.128 | locus YGL240W, strain doc1, active compounds read low 0.0706 | locus YGL248W, strain PDE1, active compounds read low 0.0483 | locus YGL253W, strain hxk2, active compounds read low 0.0835 | locus YGR078C, strain PAC10, active compounds read low 0.0502 | locus YGR135W, strain pre9, active compounds read low 0.066 | locus YGR252W, strain gcn5, active compounds read low 0.174 | locus YHR013C, strain ard1, active compounds read low 0.101 | locus YHR027C, strain rpn1, active compounds read low 0.0624 | locus YHR030C, strain SLT2, active compounds read low 0.0509 and 0.106 | locus YHR079C, strain IRE1 (second series), active compounds read low 0.0587 | locus YHR079C, strain IRE1, active compounds read low 0.127 | locus YHR094C, strain hxt1, active compounds read low 0.0631 | locus YHR129C, strain ARP1, active compounds read low 0.0599 | locus YHR142W, strain chs7, active compounds read low 0.0877 | locus YHR200W, strain rpn10, active compounds read low 0.0662 | locus YIL066C, strain RNR3, active compounds read low 0.0495 | locus YIL073C, strain SPO22, active compounds read low 0.111 | locus YIL125W, strain kgd1, active compounds read low 0.0705 | locus YIR030C, strain dcg1, active compounds read low 0.0597 | locus YJL092W, strain hpr5, active compounds read low 0.0945 | locus YJL095W, strain BCK1 (second series), active compounds read low 0.0605 | locus YJL095W, strain BCK1, active compounds read low 0.0616 and 0.0998 | locus YJL115W, strain asf1, active compounds read low 0.146 | locus YJL129C, strain trk1, active compounds read low 0.0826 | locus YJL134W, strain LCB3, active compounds read low 0.0525 | locus YJL154C, strain vps35, active compounds read low 0.102 | locus YJL164C, strain tpk1, active compounds read low 0.0587 | locus YJL166W, strain qcr8, active compounds read low 0.059 | locus YJL168C, strain set2, active compounds read low 0.0636 | locus YJL187C, strain SWE1 (second series), active compounds read low 0.0476 | locus YJR043C, strain POL32, active compounds read low 0.0636 | locus YJR066W, strain TOR1, active compounds read low 0.0218 | locus YKL009W, strain mrt4, active compounds read low 0.0954 | locus YKL068W, active compounds read low 0.0759 | locus YKL085W, strain MDH1 (second series), active compounds read low 0.0618 | locus YKL085W, strain MDH1, active compounds read low 0.0618 | locus YKL160W, strain elf1, active compounds read low 0.082 | locus YKR001C, strain vps1, active compounds read low 0.0627 | locus YKR026C, strain gcn3, active compounds read low 0.122 | locus YKR091W, strain srl3, active compounds read low 0.135 | locus YLL001W, strain dnm1, active compounds read low 0.0833 | locus YLL026W, active compounds read low 0.0593 | locus YLL041C, strain sdh2, active compounds read low 0.065 | locus YLR027C, strain aat2, active compounds read low 0.0538 | locus YLR039C, strain RIC1, active compounds read low 0.0942 | locus YLR058C, strain SHM2, active compounds read low 0.0495 | locus YLR102C, strain apc9, active compounds read low 0.0664 | locus YLR113W, strain HOG1, active compounds read low 0.168 | locus YLR221C, strain rsa3, active compounds read low 0.0599 | locus YLR258W, strain gsy2, active compounds read low 0.0596 | locus YLR262C, strain YPT6 (second series), active compounds read low 0.108 | locus YLR262C, strain YPT6, active compounds read low 0.103 | locus YLR268W, strain sec22, active compounds read low 0.0689 | locus YLR320W, strain mms22, active compounds read low 0.0776 | locus YLR330W, strain CHS5, active compounds read low 0.0512 | locus YLR342W, strain FKS1 (second series), active compounds read low 0.0673 | locus YLR342W, strain FKS1, active compounds read low 0.0668 | locus YLR357W, strain rsc2, active compounds read low 0.203 | locus YLR370C, strain arc18, active compounds read low 0.0765 | locus YLR371W, strain rom2, active compounds read low 0.066 | locus YLR384C, strain iki3, active compounds read low 0.0582 | locus YLR418C, strain cdc73, active compounds read low 0.0923 | locus YML016C, strain PPZ1, active compounds read low 0.0462 | locus YML032C, strain rad52, active compounds read low 0.0754 | locus YML120C, strain ndi1, active compounds read low 0.0565 | locus YML124C, strain tub3, active compounds read low 0.0612 | locus YMR058W, strain fet3, active compounds read low 0.0641 | locus YMR078C, strain ctf18, active compounds read low 0.0785 | locus YMR125W, strain sto1, active compounds read low 0.244 | locus YMR129W, active compounds read low 0.0599 | locus YMR205C, strain PFK2, active compounds read low 0.12 | locus YMR223W, strain ubp8, active compounds read low 0.0681 | locus YMR231W, strain pep5, active compounds read low 0.0661 | locus YMR263W, strain SAP30, active compounds read low 0.0554 | locus YMR307W, strain GAS1, active compounds read low 0.132 | locus YNL067W, strain RPL9B, active compounds read low 0.049 | locus YNL071W, strain lat1, active compounds read low 0.0622 | locus YNL183C, strain NPR1, active compounds read low 0.0694 | locus YNL209W, strain ssb2, active compounds read low 0.0567 | locus YNL233W, strain BNI4, active compounds read low 0.0547 | locus YNL248C, strain rpa49, active compounds read low 0.194 | locus YNL250W, strain rad50, active compounds read low 0.0731 | locus YNL271C, strain bni1, active compounds read low 0.0769 | locus YNL298W, strain CLA4, active compounds read low 0.076 | locus YNL307C, strain MCK1, active compounds read low 0.0703 | locus YNL322C, strain KRE1 (second series), active compounds read low 0.0667 | locus YNL322C, strain KRE1, active compounds read low 0.0462 | locus YNR049C, strain mso1, active compounds read low 0.0954 | locus YNR052C, strain pop2, active compounds read low 0.065 | locus YOL006C, strain TOP1, active compounds read low 0.117 | locus YOL147C, strain pex11, active compounds read low 0.0602 | locus YOR001W, strain rrp6, active compounds read low 0.0711 | locus YOR061W, strain CKA2, active compounds read low 0.0478 | locus YOR069W, strain VPS5, active compounds read low 0.0472 | locus YOR070C, strain gyp1, active compounds read low 0.0596 | locus YOR080W, strain dia2, active compounds read low 0.0638 | locus YOR083W, strain WHI5, active compounds read low 0.0897 | locus YOR106W, strain vam3, active compounds read low 0.0664 | locus YOR136W, strain idh2, active compounds read low 0.0784 | locus YOR144C, strain elg1, active compounds read low 0.0595 | locus YOR184W, strain ser1, active compounds read low 0.0724 | locus YOR231W, strain MKK1, active compounds read low 0.115 | locus YOR265W, strain rbl2, active compounds read low 0.0564 | locus YOR270C, strain vph1, active compounds read low 0.131 | locus YOR290C, strain snf2, active compounds read low 0.0717 | locus YOR316C, strain cot1, active compounds read low 0.0637 | locus YPL051W, strain arl3, active compounds read low 0.062 | locus YPL055C, strain LGE1, active compounds read low 0.0714 | locus YPL078C, strain atp4, active compounds read low 0.0623 | locus YPL106C, strain sse1, active compounds read low 0.096 | locus YPL240C, strain hsp82, active compounds read low 0.083 | locus YPL256C, strain CLN2, active compounds read low 0.129 | locus YPR119W, strain clb2, active compounds read low 0.0694 | locus YPR141C, strain kar3, active compounds read low 0.0792 | locus YPR163C, strain tif3, active compounds read low 0.0744 | locus YPR167C, strain met16, active compounds read low 0.0645 | strain wtn01, active compounds read low 0.0639

Source: PubChem BioAssay AID1159580 (chemical genetic matrix, 2015)
